GPR151 activ: activates the human receptor GPR151; Q8TDV0; PathHunter beta-arrestin GPR151 cells, luminescence; activation, % at 11.2 µM; 1% of 650,000 active; AID 1508602; in the data active means activation above about 4.9%;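 further: 0% = median of compound wells and 100% = cells with positive control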
TEAD-YAP inh: TEAD-YAP interaction inhibition; HEK-TIYL cells, TEAD-Gal4/YAP UAS-luciferase luminescence; inhibition, % at 9.12 µM; 1.4% of 640,000 active; in the data active means inhibition above about 32%;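 further: 0% = median of test compound wells and 100% = reference inhibitor wells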
FBW7 activator: human FBW7 E3 ligase activation, primary screen | Q969H0 | AlphaScreen FBW7–phospho-cyclin E peptide binding, activator screen | normalized activity (activation), % at 26.1 µM | 0.13% of 650,000 active | AID 1259310; in the data active means normalized activity above about 1.9%;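 further: purified mutant Fbw7 with reduced substrate affinity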
MITF primary: inhibitors of human MITF; inhibition, % at 2.6 µM; 0.91% of 650,000 active; AlphaScreen MITF homodimerization, bead proximity signal; O75030; AID 1259374; in the data active means inhibition above about 50%;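 further: 0% = vehicle wells with protein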
Target sequence (O75030 whole entry, looked up): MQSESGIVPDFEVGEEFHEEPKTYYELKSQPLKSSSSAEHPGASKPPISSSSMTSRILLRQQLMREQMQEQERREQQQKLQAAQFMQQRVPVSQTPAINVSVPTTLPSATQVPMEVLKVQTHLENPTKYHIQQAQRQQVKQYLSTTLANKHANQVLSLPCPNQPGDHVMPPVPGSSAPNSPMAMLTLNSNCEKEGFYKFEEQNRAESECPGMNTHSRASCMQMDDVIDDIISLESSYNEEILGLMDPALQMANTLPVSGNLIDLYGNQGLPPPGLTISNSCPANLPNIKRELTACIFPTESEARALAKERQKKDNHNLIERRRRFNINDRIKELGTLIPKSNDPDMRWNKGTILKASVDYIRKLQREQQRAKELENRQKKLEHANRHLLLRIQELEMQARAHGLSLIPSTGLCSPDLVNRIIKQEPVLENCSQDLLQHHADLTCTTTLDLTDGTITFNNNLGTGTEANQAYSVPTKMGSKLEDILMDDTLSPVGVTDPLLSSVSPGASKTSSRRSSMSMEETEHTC
MITF inh conf: human MITF inhibition, confirmation. 16% of 4,700 active. inhibition, % at 2.6 µM. shares compounds with MITF primary. AlphaScreen MITF homodimerization, biotin/His-MITF beads. AID 1259372;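 active means inhibition above a cutoff derived from the DMSO control wells, cut at about 28% in these data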;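 further: 0% = MITF dimer wells with DMSO only; inhibitors lower the bead chemiluminescence by keeping MITF from dimerizing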
AS interf ctr: optically interferes with AlphaScreen signal; shares compounds with MITF primary; LysRS AlphaScreen counterscreen, signal interference, triplicate; inhibition, % at 2.6 µM; 7.6% of 4,700 active;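 active means inhibition above a cutoff derived from the DMSO control wells, cut at about 30% in these data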
Active calls of the source: *; / = no result shown. Rows were chosen to be rich in hits. Some 3.5% of all compounds tested hit in one or more screens of this group.

SMILES	GPR151 activ	TEAD-YAP inh	FBW7 activator	MITF primary	MITF inh conf	AS interf ctr
Cc1cc(=O)[nH]c(N/N=C/c2ccccc2I)n1	1	10	0	7	/	/
COc1cccc2cc(-c3csc(Nc4ccccc4I)n3)c(=O)oc12	1	-11	0	9	/	/
C/C(=N\Nc1ccc([N+](=O)[O-])cc1)c1ccccc1C(=O)O	0	-2	0	-13	/	/
CC1CCCC(N2CCN(Cc3cccc([N+](=O)[O-])c3)CC2)C1 (stereo unspecified)	-1	-1	0	75*	6	-4
COCCNc1ccc2ncc(-c3cccc(N(C)C)c3)n2n1	0	16	-1	10	/	/
O=C(C1CCN(Cc2ccccc2O)CC1)N1CCc2ccccc2C1	0	15	0	38	/	/
CCOc1ccccc1N1CCN(C(=O)C2CCN(Cc3cccs3)CC2)CC1	1	3	0	51*	11	17
CCNCC(=O)c1[nH]c(C)c(C(C)=O)c1C	0	6	0	51*	-4	-4
CCC[C@@H]1NC(=O)[C@@H]2C[C@H](NC(=O)N[C@@H](C)c3ccccc3)CN2C1=O	-1	-5	0	-11	/	/
Cc1ccc(NCc2ccncc2)c(Br)c1	0	-2	0	69*	-7	-5
On1onc2c3c4c(nc3ccc21)CCCC4	1	5	-1	10	/	/
COc1cccc(CN2CCN(C(=O)c3cccc4ccccc34)CC2)c1OC	-2	-4	0	54*	10	-12
CC(Sc1nc2ccccc2o1)C(=O)O (stereo unspecified)	-2	-25	2	64*	3	10
COc1ccc(C(=O)NNC(=O)COc2ccc(Cl)cc2C)cc1	0	4	0	5	/	/
CN(C)CCNCC(=O)Nc1ccc(CN2CCCCC2)cc1	0	3	0	94*	9	16
O=C(O)c1ccc(N2N=C(c3ccccc3)/C(=C\c3cccc([N+](=O)[O-])c3O)C2=O)cc1	-2	-13	0	8	/	/
Cc1nn(C2CCS(=O)(=O)C2)c(Cl)c1CNCc1ccccc1 (stereo unspecified)	2	2	0	58*	5	-5
CCC(CO)Nc1ccc2ncc(-c3ccc(OC)cc3)n2n1 (stereo unspecified)	0	16	1	16	/	/
CCNS(=O)(=O)c1ccc(Cl)c(Cl)c1	0	4	0	56*	-2	5
COc1ccc(OC)c(CN2CCN(Cc3ccc(Br)cc3)CC2)c1	-1	-3	0	77*	0	-1
COc1ccc(CN2CCN(S(C)(=O)=O)CC2)cc1	1	20	0	57*	-2	-8
COc1ccc(CN2CCN(C(=O)c3cc(OC)c(OC)c(OC)c3)CC2)cc1Br	-2	-4	1	52*	6	2
CCOc1cc(CN2CCN(C3CCCC3)CC2)ccc1OC	1	6	0	53*	-2	-7
CC(C)N(CCNc1nc(N2CCOCC2)nc2nc[nH]c12)C(C)C	-3	-2	0	-5	/	/
CCOCCSc1nnc(CNC(=O)c2ccc(F)cc2)o1	2	-3	0	-8	/	/
SMILES	GPR151 activ	TEAD-YAP inh	FBW7 activator	MITF primary	MITF inh conf	AS interf ctr
O=C1CCCN1CCCNc1nc(Nc2ccc(C(F)(F)F)cc2)nc2c1ncn2-c1ccsc1	0	12	0	5	/	/
COc1ccc(CCNC(=O)c2csc(-c3cccs3)n2)cc1	0	-3	1	18	/	/
N#CC1(C#N)[C@H](c2cccnc2)[C@@H](C(=O)c2ccccc2)N2c3ccc(Cl)cc3C=C[C@@H]21	1	-4	0	11	/	/
COc1ccc(CNC(=O)CCn2c(=S)[nH]c3ccsc3c2=O)cc1	0	4	0	11	/	/
O=[N+]([O-])c1cc2c(cc1CNCCCN1CCOCC1)OCO2	1	2	0	59*	-5	-5
c1ccc(CN2CCC(NCc3cccnc3)CC2)cc1	-1	-11	0	70*	6	11
Cc1ccc(O)c(NC(=O)COc2ccc(Br)cc2)c1	-1	-3	1	7	/	/
COCCSc1nnc(-c2cnccn2)n1C	0	4	0	75*	9	20
O=[N+]([O-])c1ccccc1OCCCCN1CCCC1	0	0	0	13	/	/
Cc1ccc(C(=O)Nc2cccc(Cl)c2C)o1	1	-17	0	15	/	/
N#Cc1ccc(CN2C(=O)CCC2=O)cc1	-2	7	0	22	/	/
C[C@]12CCCCC1CCC1C2CC[C@]2(C)C(N)CCC12 (stereo partly specified)	2	-10	0	-2	/	/
CN(C)CC(C)(C)CNCC(=O)Nc1ccc(OC(F)(F)F)cc1	1	11	0	55*	2	7
COc1ccc(OC)c(CN2CCN(C3CCC(C)CC3)CC2)c1 (stereo unspecified)	1	2	0	57*	9	-4
COC(=O)C(=O)Nc1nnc(C2CCCC2)s1	-1	2	0	79*	9	13
O=[N+]([O-])c1ccc(/C=C/CSc2nnc(-c3ccco3)n2-c2ccccc2)cc1	-1	-2	0	-1	/	/
Cc1cccc(OCC(=O)O/N=C(\N)c2cccnc2)c1	-2	-2	0	12	/	/
COc1cc(CN2CCN(Cc3ccc(Cl)cc3)CC2)cc(OC)c1	-2	1	0	84*	0	-1
COc1ccc(Br)cc1CN(CCCN(C)C)CCCN(C)C	1	-6	0	48	/	/
Cc1ccc(Nc2nc(-c3ccccn3)cs2)c(C)c1	-4	57*	-1	51*	21	39*
O=C(COC(=O)c1ccco1)c1ccc2ccccc2c1	3	-1	0	92*	9	8
Cc1ccnc(NC(=O)CN2C(=O)C(C)Oc3ccccc32)c1 (stereo unspecified)	1	-5	0	-4	/	/
COc1ccc(CNC(=O)c2ccccc2C)cc1	0	2	0	-1	/	/
COc1cc(N)c2nccc(C)c2c1OC	-1	-4	0	97*	119*	59*
CC1(c2cccc(Br)c2)NC(=O)N(Cc2ccccc2F)C1=O (stereo unspecified)	1	8	0	-4	/	/
CCOc1ccc(CN2CCN(Cc3cnc(N4CCOCC4)s3)CC2CCO)cc1 (stereo unspecified)	0	6	0	2	/	/
O=C1C(=O)N(CCc2ccccc2)c2ccc(Br)cc21	1	27	0	17	/	/
COc1cccc(OC)c1C(=O)N1CCN(Cc2ccco2)CC1	1	7	0	61*	-5	-9
